Screening data: PubChem, The Scripps Research Institute Molecular Screening Center
proKLK7 act: activators of human kallikrein-7 zymogen; activation, % at 7 µM; P49862; purified proKLK7, EDANS-DABCYL substrate fluorescence; 100% is mature enzyme control, 0% vehicle; hit rate 0.9% among 370,000; AID 652039;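 active means activation above the mean of all tested compounds plus 3 SD, computed per campaign excluding outliers beyond control limits, cut at about 13% in these data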
ADAM10 inh: inhibitors of human ADAM10; O14672; recombinant ADAM10, EDANS/DABCYL FRET peptide cleavage, 3 h; inhibition, % at 7 µM; hit rate 0.62% among 370,000; AID 720582;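 active means inhibition above a per-campaign cutoff equal to the mean of compounds falling between control-based bounds plus 3 SD, cut at about 20% in these data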
ADAM17 inh: ADAM17 inhibition, QFRET primary screen | P78536 | recombinant ADAM17, EDANS/DABCYL FRET peptide cleavage | inhibition, % at 6.95 µM | hit rate 0.83% among 370,000;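 active means inhibition above the mean of compounds lying between control limits plus 3 SD, set per campaign, cut at about 8.5% in these data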
PLCb3 inh: blocks human PLC-beta3 enzyme activity | inhibition, % at 12.2 µM | Purified PLC-beta3, fluorogenic substrate, fluorescence | hit rate 0.18% among 370,000 | Q01970; in the data active means inhibition above about 11%
Target sequence (Q01970 whole entry, looked up): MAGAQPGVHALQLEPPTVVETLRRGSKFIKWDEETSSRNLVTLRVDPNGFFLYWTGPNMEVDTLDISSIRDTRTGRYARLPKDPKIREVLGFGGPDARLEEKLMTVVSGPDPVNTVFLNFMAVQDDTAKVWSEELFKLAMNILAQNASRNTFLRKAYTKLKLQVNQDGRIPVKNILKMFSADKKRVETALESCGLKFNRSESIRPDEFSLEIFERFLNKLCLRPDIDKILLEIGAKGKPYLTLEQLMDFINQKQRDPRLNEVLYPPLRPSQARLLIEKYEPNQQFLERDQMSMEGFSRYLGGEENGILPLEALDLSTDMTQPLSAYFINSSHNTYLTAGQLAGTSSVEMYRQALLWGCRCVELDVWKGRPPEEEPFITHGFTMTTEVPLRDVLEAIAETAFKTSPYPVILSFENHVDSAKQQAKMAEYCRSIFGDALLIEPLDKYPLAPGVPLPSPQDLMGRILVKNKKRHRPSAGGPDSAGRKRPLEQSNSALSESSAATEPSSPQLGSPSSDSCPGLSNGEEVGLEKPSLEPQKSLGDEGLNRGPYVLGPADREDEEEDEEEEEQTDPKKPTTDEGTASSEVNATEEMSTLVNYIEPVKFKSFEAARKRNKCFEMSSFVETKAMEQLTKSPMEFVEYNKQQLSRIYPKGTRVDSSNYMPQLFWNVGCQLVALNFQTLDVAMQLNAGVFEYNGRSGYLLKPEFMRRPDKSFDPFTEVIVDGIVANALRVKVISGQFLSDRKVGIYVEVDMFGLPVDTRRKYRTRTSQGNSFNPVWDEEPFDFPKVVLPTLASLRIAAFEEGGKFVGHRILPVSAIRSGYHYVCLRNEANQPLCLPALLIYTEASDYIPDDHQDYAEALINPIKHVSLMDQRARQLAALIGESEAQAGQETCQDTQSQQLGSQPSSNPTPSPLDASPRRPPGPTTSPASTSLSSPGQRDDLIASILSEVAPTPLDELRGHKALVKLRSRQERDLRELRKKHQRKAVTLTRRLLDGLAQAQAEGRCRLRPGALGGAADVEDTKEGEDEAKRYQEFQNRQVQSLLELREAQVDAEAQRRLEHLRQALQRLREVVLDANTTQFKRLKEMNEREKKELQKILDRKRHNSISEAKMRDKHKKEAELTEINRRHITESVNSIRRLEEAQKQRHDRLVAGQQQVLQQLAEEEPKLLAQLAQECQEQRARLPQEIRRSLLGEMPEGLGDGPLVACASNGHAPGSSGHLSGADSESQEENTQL
PLCg1 inh: blocks human PLC-gamma1 enzyme activity | P19174 | purified PLC-gamma1, fluorogenic substrate, fluorescence | inhibition, % at 12.2 µM | hit rate 0.84% among 370,000; in the data active means inhibition above about 9.5%
ADAM10 confirm: confirmation of inhibitors of human ADAM10; shares compounds with ADAM10 inh; ADAM10 QFRET peptide cleavage, EDANS fluorescence; inhibition, % at 6.95 µM; hit rate 1% among 2,100; AID 743208;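 active means inhibition above about 20% chosen separately for each screening run, limit read from the data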
ADAM17 counter: ADAM17 inhibition, counter-screen for ADAM10 exosite hits. shares compounds with ADAM10 inh. ADAM17 QFRET peptide cleavage, EDANS fluorescence. inhibition, % at 6.95 µM. hit rate 0.5% among 2,100. AID 743214;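 active means mean triplicate inhibition above the solvent-only control wells' mean plus 3 SD, cut at about 12% in these data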
ADAM10 counter: ADAM10 inhibition, counter-screen for ADAM17 exosite hits. hit rate 47% among 2,900. recombinant ADAM10, EDANS/DABCYL FRET peptide cleavage, 3 h. AID 743256. inhibition, % at 6.95 µM. shares compounds with ADAM17 inh;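 active means mean inhibition over the triplicate runs exceeds the activity threshold set in the earlier primary screen, cut at about 20% in these data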
ADAM17 confirm: human ADAM17 inhibition, confirmation; shares compounds with ADAM17 inh; recombinant ADAM17, EDANS/DABCYL QFRET peptide cleavage; inhibition, % at 6.95 µM; hit rate 65% among 2,900; AID 743257;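 active means mean inhibition across replicates above the hit cutoff set in the primary screen, cut at about 8.5% in these data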
Of the large screens only hits and unclear results are named; the others gave an inactive call (follow-up assays come after a bar, where shown). Only some compounds are listed: those with a hit (about 2.9% of all), similar ones and a draw of the others.

COc1ccc(-c2cn[nH]c2-c2ccc(OCc3ccccc3)cc2O)cc1OC	ADAM10 inh 33, ADAM17 inh 9.7 | ADAM10 confirm inactive | ADAM17 counter inactive | ADAM10 counter 34 | ADAM17 confirm 16
Cc1ccccc1-n1nc(C)c2cc(C(=O)N3CCOCC3)sc21	none
Nc1ccc(/C=C/C(=O)c2ccco2)cc1	none
COc1ccccc1C1C=C(c2ccc(Cl)cc2)Nc2nc(N3C(=O)CCC3=O)nn21 (stereo not given)	none
O=C(NS(=O)(=O)c1ccc(Cl)cc1)c1ccccc1	none
Cc1ccccc1S(=O)(=O)Cc1ccc(C(=O)N2CCN(c3cccc(C)c3C)CC2)o1	ADAM10 inh 22, ADAM17 inh 9.0 | ADAM10 confirm inactive | ADAM17 counter inactive | ADAM10 counter inactive | ADAM17 confirm 12
O=[N+]([O-])c1ccc(-c2nc(Nc3cccc(O)c3)c3ccccc3n2)cc1	ADAM10 inh 31, ADAM17 inh 13 | ADAM10 confirm inactive | ADAM17 counter inactive | ADAM10 counter 34 | ADAM17 confirm 17
Cc1ccc(NC(=S)NNC(=O)CSc2nnc(SCc3cccc4ccccc34)s2)cc1	ADAM10 inh 21, ADAM17 inh 9.3 | ADAM10 confirm inactive | ADAM17 counter inactive | ADAM10 counter 26 | ADAM17 confirm 11
CCOC(=O)c1c(NC(=O)Cn2c(C)nc3ccccc32)sc2c1CCC2	none
COc1ccc(NC(=O)c2cc(S(=O)(=O)N(Cc3ccccc3)c3ccccc3)ccc2Cl)cn1	ADAM10 inh 20, ADAM17 inh 9.6 | ADAM10 confirm inactive | ADAM17 counter inactive | ADAM10 counter 23 | ADAM17 confirm 12
CCOC(=O)N1CCC(NC(=O)c2ccc3c(c2)N=C(C)c2c(C)ccc(C)c2S3)CC1	none
O=C(Nc1ccccc1C(=O)NCc1cccnc1)c1ccccc1F	none
O=C1Cc2ccccc2C(=O)N1Cc1cccc(Cl)c1	none
C[N+]1(CC(=O)OCCCc2ccccc2)CCCC1	none
COc1ccc(CNc2nc(-c3ccccc3)nc3ccccc23)cc1OC	ADAM10 inh 22, ADAM17 inh 13 | ADAM10 confirm inactive | ADAM17 counter inactive | ADAM10 counter 24 | ADAM17 confirm 17
O=C(C=Cc1ccccn1)c1ccccc1O	none
Cc1ccc(-c2cc(N)n(-c3ccc(C)cc3)n2)cc1	none
O=C(Nc1cccc(Cl)c1)N1CCN2C(=O)c3ccccc3C12c1ccccc1 (stereo not given)	ADAM10 inh 23, ADAM17 inh 11 | ADAM10 confirm inactive | ADAM17 counter inactive | ADAM10 counter 20 | ADAM17 confirm 12
O=C(CNc1ccc(C(F)(F)F)cc1)Nc1cccc(S(=O)(=O)N2CCCCC2)c1	ADAM10 inh 22, ADAM17 inh 9.8 | ADAM10 confirm inactive | ADAM17 counter inactive | ADAM10 counter 54 | ADAM17 confirm 27
CCOC(=O)C(NC(=O)CC)(Nc1sc(C)c(CC)c1C#N)C(F)(F)F (stereo not given)	none
COc1ccccc1N1CCN(C2=Nc3cccc4cccc2c34)CC1	none
Cc1c(C#N)c(=O)oc2ccc3ccccc3c12	none
CN(Cc1ccccc1)C(=O)c1ccc(NC(=O)Cc2cccc(NC(=O)C3CCCN(C(=O)CCc4ccccc4)C3)c2)cc1 (stereo not given)	ADAM10 inh 24, ADAM17 inh 14 | ADAM10 confirm inactive | ADAM17 counter inactive | ADAM10 counter 24 | ADAM17 confirm 14
O=S(=O)(Nc1ccc(C(O)(C(F)(F)F)C(F)(F)F)cc1)c1cccc2ccccc12	ADAM10 inh 34, ADAM17 inh 11 | ADAM10 confirm inactive | ADAM17 counter inactive | ADAM10 counter 40 | ADAM17 confirm 21
